Test results: PubChem BioAssay (EPA / NIEHS)
Some compounds were tested as several samples or in several runs, with calls that do not always agree. Activity calls are given as the source filed them. How the source made its calls: active means hit-call score of the fitted dose curve at least 0.9, where 1 is the maximum; inactive means score below 0.9.

assay: CCTE_Shafer_MEA_dev_burst_duration_mean: CCTE's Neural Network Formation Assay for Mean Burst Duration, Shafer Lab (AID 2284045);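 on AC50: curve fitted for loss meaning shorter burst duration than DMSO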
Experimental: CCTE_Shafer_MEA_dev assay is conducted using Axion Biosystems 48 well microelectrode array (MEA) plates and Maestro recording system. Each well of the MEA plate contains a grid of 16 microelectrodes embedded in the culture surface. Electrically active cells, such as neurons, can be cultured over the electrodes, and electrical activity in these cells can be recorded extracellularly. The spontaneous firing of neurons is captured from each electrode on a microsecond timescale providing both temporally and spatially precise data. […] The CCTE_Shafer_MEA_dev assay uses primary cultures of rat cortical neurons. Recordings are made on days post-plating 5, 7, 9 and 12. As these cultures mature over time, neural networks develop functional activity and form cohesive networks in which electrical activity can be highly coordinated. CCTE_Shafer_MEA_dev_burst_duration_mean is 1 of 19 assay components of the CCTE_Shafer_MEA_dev assay. It measures the average time interval from the first spike (action potential firing) to the last spike in a singe-electrode burst (temporally-clustered group of spikes) during a recording in a microelectrode array (MEA) using Axion Biosystems Maestro 768 channel amplifier with the AxIS adaptive spike detector. The mean burst duration is averaged across the actively bursting electrodes to report a well-mean value. To collapse across multiple recordings made on days post-plating 5, 7, 9 and 12, the trapezoidal area-under-the-curve of the component is calculated.Data from the assay component CCTE_Shafer_MEA_dev_burst_duration_mean was analyzed into 1 assay endpoint. This assay endpoint, CCTE_Shafer_MEA_dev_burst_duration_mean, was analyzed in the negative analysis fitting direction relative to DMSO as the negative control and baseline of activity. Using a type of functional reporter, gain or loss-of-signal activity can be used to understand electrical activity.
On the day prior to culture, each well was coated thoroughly with 150 uL of 0.05% polyethyleneimine (PEI, Sigma Cat P3143) in 50 mM HEPES (Sigma Cat H7523) at a pH of 8. The plate was incubated at 37C for one hour. PEI was rinsed out with 500 uL of sterile water three times. Plates were stored at 4C until the day of culture. This culture was plated at a seeding density of 1.5 x 10^5 cells/well on a 48-well MEA plate, prepared as described above. Cells were administered via a 25 uL media/laminin ([…]; Sigma Cat L2020-1MG) drop directly onto the microelectrode array, as adding the cells with the laminin results in better attachment than pre-coating with laminin. After 2 hours, an additional 475 uL of cortical media was added and the cells returned to the incubator. Exposure starts at day 0 of plating and is continued over twelve days of network development until the experiment is terminated. Cells are fed with fresh medium on DIV 5 and 9, following the recordings on those days. The entire volume of media in the well is exchanged and any vehicle or compound treatment is renewed. Complete details are found in OP-NHEERL/ISTD/SBB/TJS/2015-03-r0 (available on request, email shafer.tim@epa.gov). Measurement of the electrical activity is non-invasive, and recordings can be made from the same plate over multiple different days of the culture. In cortical neurons, this allows for the measurement of extracellular action potentials over the period during which networks form in the MEA plate.

SMILES | outcome | AC50
O=P(O)(O)CCC(F)(F)C(F)(F)C(F)(F)C(F)(F)C(F)(F)C(F)(F)C(F)(F)C(F)(F)F | inactive | –
COC(=O)C(F)(F)C(F)(F)C(F)(F)C(F)(F)C(F)(F)F | inactive | –
OCC(F)(F)C(F)(F)C(F)(F)C(F)(F)C(F)(F)C(F)(F)C(F)(F)C(F)(F)C(F)(F)C(F)(F)C(F)(F)F | inactive | –
FCOC(C(F)(F)F)C(F)(F)F | inactive | –
CC(=O)Nc1ccc(O)cc1 | inactive | 22500 nM (active)
O=C(O)CCC(F)(F)C(F)(F)C(F)(F)C(F)(F)C(F)(F)F | inactive | –
O=C(CCCN1CCC(O)(c2ccc(Cl)cc2)CC1)c1ccc(F)cc1 | – | 1290 nM (active)
CN(Cc1cnc2nc(N)nc(N)c2n1)c1ccc(C(=O)N[C@@H](CCC(=O)O)C(=O)O)cc1 | – | 72.8 nM (active)
O=CC(F)(F)C(F)(F)C(F)(F)C(F)F | inactive | –
O=C(F)C(F)(F)C(F)(F)C(F)(F)C(=O)F | inactive | –
NC(C(F)(F)F)C(F)(F)F | inactive | –
O=C(F)C(F)(F)C(F)(F)C(F)(F)C(F)F | inactive | –
O=C(O)C(F)(F)OC(F)(F)C(F)(F)OC(F)(F)C(F)(F)OC(F)(F)C(F)(F)C(F)(F)C(F)(F)F | inactive | –
CC(C)c1c(C(=O)Nc2ccccc2)c(-c2ccccc2)c(-c2ccc(F)cc2)n1CC[C@@H](O)C[C@@H](O)CC(=O)O | – | 10.5 nM (active)
COC(=O)C(F)(F)C(F)(F)C(F)(F)F | inactive | –
C=CC(F)(F)C(F)(F)C(F)(F)C(F)(F)F | inactive | –
FC(F)=C(F)C(F)(F)C(F)(F)C(F)(F)C(F)F | inactive | –
O=P(O)(O)CCC(F)(F)C(F)(F)C(F)(F)C(F)(F)C(F)(F)C(F)(F)F | inactive | –
CN(C)CCOC(c1ccccc1)c1ccccc1 | inactive | –
O=C(CC(=O)C(F)(F)C(F)(F)C(F)(F)F)c1cccs1 | inactive | –
O=CC(F)(F)C(F)(F)C(F)(F)F | inactive | –
Nc1ccn([C@@H]2O[C@H](CO)[C@@H](O)C2O)c(=O)n1 (some centres not stated) | – | 856 nM (active)
O=C1NS(=O)(=O)c2ccccc21 | inactive | –
CN(CCO)S(=O)(=O)C(F)(F)C(F)(F)C(F)(F)C(F)(F)C(F)(F)C(F)(F)C(F)(F)C(F)(F)F | inactive | –
O=C(OC(=O)C(F)(F)C(F)(F)F)C(F)(F)C(F)(F)F | inactive | –
O=C(C=C(O)C(F)(F)F)C(F)(F)F | inactive | –
